# Smad3 FoxH1 inh: Smad3 (human) transcription factor binding inhibition. P84022. TR-FRET Smad3/Dy647-FoxH1 peptide binding, europium anti-His. inhibition, % at 25 µM. 88,000 tested, 0.29% active. AID 630;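 active = compounds that reduce the energy-transfer binding signal between the protein and its labelled peptide by more than half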;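 note: 0% = Smad3 plus labelled peptide maximal FRET and 100% = peptide-only background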
# ERa SRC1 pot: enhances coactivator binding to human estrogen receptor alpha; P03372; TR-FRET ERalpha-LBD/SRC-Cy5 coactivator binding, 2 h; 100 = basal binding, no effect; coactivator binding (% of control), % at 25.6 µM; 86,000 tested, 1.3% active; AID 639; in the data active = activity above about 200%;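 note: binding measured in presence of low estradiol as agonist stimulus; 0% = peptide alone without receptor and 100% = receptor with peptide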
# Target sequence (P03372 whole entry, looked up, the tested form may be a part): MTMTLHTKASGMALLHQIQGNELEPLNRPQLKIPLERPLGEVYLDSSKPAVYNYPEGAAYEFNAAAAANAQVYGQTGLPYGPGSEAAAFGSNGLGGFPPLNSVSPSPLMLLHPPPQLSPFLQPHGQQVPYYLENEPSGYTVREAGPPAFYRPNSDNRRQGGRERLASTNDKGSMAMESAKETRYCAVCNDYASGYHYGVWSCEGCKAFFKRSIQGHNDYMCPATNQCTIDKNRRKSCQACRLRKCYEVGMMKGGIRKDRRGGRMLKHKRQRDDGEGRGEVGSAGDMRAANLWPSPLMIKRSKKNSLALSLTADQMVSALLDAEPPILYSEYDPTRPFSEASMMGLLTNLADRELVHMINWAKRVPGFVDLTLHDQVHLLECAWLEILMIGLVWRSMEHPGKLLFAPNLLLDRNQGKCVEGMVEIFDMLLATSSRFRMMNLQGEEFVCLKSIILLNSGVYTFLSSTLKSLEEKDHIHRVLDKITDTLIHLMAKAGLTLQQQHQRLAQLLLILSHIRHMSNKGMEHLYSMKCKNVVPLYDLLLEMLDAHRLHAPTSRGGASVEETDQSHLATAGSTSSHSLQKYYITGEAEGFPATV
# ERb SRC1 inh: blocks coactivator binding to human estrogen receptor beta; Q92731; TR-FRET ER-beta LBD / SRC1-Cy5 peptide binding; receptor agonist-loaded with 1 µM estradiol; inhibition, % at 25.6 µM; 86,000 tested, 1.3% active;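 active = compounds whose percent inhibition of the receptor-coactivator binding signal exceeds about 50% in the single-dose screen, limit read from the data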;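 note: 0% = receptor plus peptide wells without compound and 100% = peptide-only wells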
# ERa coact inh: ER-alpha (human) coactivator binding inhibition; TR-FRET ER-alpha LBD / SRC-1 peptide, estradiol-bound; inhibition, % at 25.6 µM; 86,000 tested, 1.7% active; AID 629; in the data active = inhibition above about 50%;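 note: 0% = receptor plus peptide control and 100% = peptide only without receptor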
# Active calls of the source: *; i = inactive; / = no result shown; [ ] = another dose, or the depositor's remark. Sampled rows, rich in hits. Any-hit rate of the full collection: about 3.7%.
SMILES,Smad3 FoxH1 inh,ERa SRC1 pot,ERb SRC1 inh,ERa coact inh
COC(=O)CSc1nc2c(c(-c3ccc(C)o3)c1C#N)CCCC2,3,95,2,1
c1cncc(-c2nc3ccccc3o2)c1,10,99,12,-3
COc1ccccc1C(=O)Nc1nnc(-c2ccco2)s1,-4,242*,14,12
Cc1cc(C)c(Cn2c(=O)n(CCCC(=O)NCc3ccco3)c(=O)c3sccc32)c(C)c1,-29,117,19,53*[fluorescence artefact?]
CCCNC(=O)NC(=O)CSc1ccc2c(c1)OCCO2,14,91,-1,-3
CC(=O)Oc1ccc(N(C(C)=O)S(=O)(=O)c2cccs2)c2ccccc12,1,78,11,0
O=c1[nH]n(-c2cccc3cccnc23)c(=O)c2ccccc12,10,110,8,-11
Cc1oc2nc(SCCCC(=O)NCCCO)nc(N)c2c1C,-2,101,8,0
CCOC(=O)c1cnn(-c2ccccn2)c1N,2,102,-1,-7
COc1ccc2c(Cl)c(C(=O)NCCCn3ccnc3)sc2c1Cl,-16,276*,-5,12
Nc1c(C(=O)Nc2ccccc2)sc2nc(-c3ccco3)ccc12,10,125,58*[fluorescence artefact?],69*[fluorescence artefact?]
Cc1ccc(S(=O)(=O)CCc2nc3ccccc3s2)cc1C,11,101,-9,-10
Cc1cc(-c2ccccc2)nc2cc(C(=O)N(Cc3ccccc3)Cc3ccccc3)nn12,11,204*,-6,-11
O=C1CCC(=O)N1c1cccc(-c2nc3ccccc3o2)c1,-1,137,-3,-4
CCOc1ccc(N(C)S(=O)(=O)c2ccc3[nH]cc(C(=O)NCC4CCCO4)c(=O)c3c2)cc1 (stereo unspecified),-2,105,28,14
O=C(O)CN(CCN(CC(=O)O)CC(=O)O)CC(=O)O.[Cu+2],23,/,/,/
CSc1nnc(-c2sc3cc(C(F)(F)F)cnc3c2-c2ccccn2)n1C,3,347*[fluorescence artefact?],-1,1
Nc1[nH]c(=S)[nH]c(=O)c1N=Nc1c(Br)cc(S(N)(=O)=O)cc1Br,54*,/,/,/
N[C@@H](CSCc1ccccc1)C(=O)O,1,/,/,/
CN=C(N)/N=C(\N)Nc1cc2ccccc2c2ccccc12,11,/,/,/
CCOc1cc(C(=O)Nc2cc(C)on2)cc(OCC)c1OCC,-2,116,-9,-8
C/C(N)=C(/C#N)C(=O)CSc1ncnc2ccccc12,9,51,45,43
Cc1cccc(NC(=O)CSc2nc3ccccc3c3nc(CCc4c(C)n[nH]c4C)nn23)c1,10,31,45,67*[fluorescence artefact?]
CCOc1ccc(-c2cc(CCCC(=O)Nc3cccc(OC)c3)no2)cc1,-8,114,-2,-3
O=C(O)c1oc(C(=O)O)c(C(=O)O)c1C(=O)O,3,/,/,/
SMILES,Smad3 FoxH1 inh,ERa SRC1 pot,ERb SRC1 inh,ERa coact inh
N#Cc1c(N)sc(=S)c2c1CCCCC2,10,51,57*[fluorescence artefact?],36
COC(=O)c1ccc(Oc2nc(C(N)=O)cc(-c3ccccc3)n2)cc1,5,264*[fluorescence artefact?],20,47
COCCNC(=O)c1cc2ncc(Br)cn2n1,-12,72,39,46
CCOC(=O)c1cnn(-c2sc(C(=O)OCC)c(C)c2C(=O)OCC)c1N,-9,29,64*[fluorescence artefact?],63*[fluorescence artefact?]
O=C(CSc1nnc(Cc2cccs2)n1-c1ccc(Cl)cc1)NCc1ccc2c(c1)OCO2,-5,87,6,-3
CCOC(=O)N1c2ccccc2C=CC1OCC (stereo unspecified),-1,619*,-3,-3
O=S(=O)(O)c1ccc2c(N=Nc3cccc4ccccc34)c(O)c(S(=O)(=O)O)cc2c1,31,/,/,/
O=C(/C=C1\NC2(CCCC2)Cc2ccccc21)N1CCOCC1,34,98,83*[fluorescence artefact?],-2
COc1ccc(C)cc1NC(=O)c1cc2cc3ccc(C)cc3nc2o1,-2,209*,-20,40
NCCNC[C@H](O)CO,-15,/,/,/
COC(=O)c1[nH]c2cccc(OC)c2c1NC(=O)CN1CC2(C)CC1CC(C)(C)C2 (stereo unspecified),67*[fluorescence artefact?],109,5,-2
Cn1c(=O)c2[nH]c(COCc3nc4c([nH]3)c(=O)n(C)c(=O)n4C)nc2n(C)c1=O,1,/,/,/
Cc1nc(N(C)Cc2ccccc2)c2nnn(Cc3ccccc3)c2n1,-4,97,-8,0
Cc1cc(C)c2nc3c(c([C@H](O)[C@@H]4CCCCN4)c2c1)CC/C3=C\c1ccc(Cl)cc1,12,/,/,/
Cc1nnc2sc(-c3ccc(NC(=O)c4cccnc4)cc3)nn12,-8,81,-1,3
N[C@@H]1[C@@H]2[C@@H]3C[C@H]4N(CC[C@@]14C(=O)C(=O)O)CC3=CCO[C@@H]2CC(=O)O,2,/,/,/
CCOC(=O)CSc1nc2cc(C)ccc2cc1C#N,0,111,3,4
S=c1[nH]nc(-c2cc(-c3ccco3)[nH]n2)n1-c1ccccc1Cl,1,43,50*,33
Cc1cccc(NC(=O)c2cc(N3CCOCC3)nc3ccccc23)c1,-4,78,7,-2
Cc1ccc(CC(=O)N2CCN(c3ccccn3)CC2)cc1,0,100,-6,-7
O=C(NCc1cccnc1)C1c2ccccc2C(=O)N1Cc1ccccc1 (stereo unspecified),1,109,-2,-6
CCOC(=O)c1c(NC(=O)CSc2nc(C)cc(C)c2C#N)sc(C(C)=O)c1C,i,678*[fluorescence artefact?],49,61*[fluorescence artefact?]
COc1ccc(-c2nc(N)ncc2Oc2ccccc2Br)c(O)c1,6,241*[fluorescence artefact?],36,24
CCn1c(SCC(=O)Nc2ccc3c(c2)OCO3)nc2ccccc21,6,94,-8,-10
Cc1c([C@H]2[C@@H](CC#N)C2(C)C)c2ccccc2n1C,12,73,69*,63*[fluorescence artefact?]
SMILES,Smad3 FoxH1 inh,ERa SRC1 pot,ERb SRC1 inh,ERa coact inh
NC(=O)COc1cccc2cccnc12,7,106,7,-4
COc1ccc(CCn2c(C)cc(C(=O)CSc3nnnn3-c3ccccc3)c2C)cc1OC,16,190,-30,65*[fluorescence artefact?]
Cc1ccc(N=Cc2c(O)n(-c3ccc4c(c3)OCO4)c(=O)c3ccccc23)cc1,-10,31,34,69*
Cc1cc(-c2ccc(Cl)cc2)c(C#N)c(N)n1,35,285*[fluorescence artefact?],32,39
Cc1ccc(Cc2nnc3n(-c4cccc(C)c4)nc(C(=O)c4ccccc4)n3c2=O)cc1,1,112,12,6
O=C1CNC(=O)N1CC(=O)N1CCCc2ccccc21,15,101,0,-3
Oc1ccc(-c2nc(-c3ccc(O)c(O)c3)cs2)cc1,18,19,82*,68*[fluorescence artefact?]
CCOC(=O)c1sc(=NC(=O)c2ccc(OC)c(OC)c2)n(C)c1C,-126,429*[fluorescence artefact?],29,-54
Cc1cc(C)c(C#N)c(SCC(=O)Nc2nnc(-c3ccccc3)s2)n1,-10,208*[fluorescence artefact?],6,-15
CC12CC3(C)CC(C)(C1)CC(C(=O)Nc1nn[nH]n1)(C2)C3,-11,79,14,3

# Assay outcomes (PubChem BioAssay)
